PubChem BioAssay AID1159580 (chemical genetic matrix, 2015)
The campaign covered roughly 5,500 compounds. About 2,000 (36%) were called active. Roughly 18% stayed inconclusive and do not appear here. Cut-off read from the data, not from the text of the source: active = normalized growth mostly below about 0.91 (no sharp cut-off); inconclusive = no clear call, values can overlap the other calls; inactive = mostly above about 0.92. The list shows a part of the results.

Assay: chemical genetic growth profiling, strain panel (AID 1159580);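 note: tested at 20 µM; growth read once vehicle control cultures reached saturation at 30 °C; 1 = growth at the plate median or of vehicle wells; lower values mean less growth of the strain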
Settings: growth OD

Measured: normalized growth

CC(=O)Nc1ccc(O)cc1
active: S. cerevisiae deletion strains, locus YKL068W, hits give low values 0.936 | S. cerevisiae deletion strains, locus YNL298W, strain CLA4, hits give low values 0.897 | S. cerevisiae deletion strains, locus YPR141C, strain kar3, hits give low values 0.911
inactive: S. cerevisiae deletion strains, locus YJR075W, strain HOC1, hits give low values 1.06 | S. cerevisiae deletion strains, locus YKL009W, strain mrt4, hits give low values 0.952 | S. cerevisiae deletion strains, locus YKL085W, strain MDH1 (second series), hits give low values 0.943 | S. cerevisiae deletion strains, locus YKL085W, strain MDH1, hits give low values 0.943 | S. cerevisiae deletion strains, locus YKL160W, strain elf1, hits give low values 1.01 | S. cerevisiae deletion strains, locus YKR001C, strain vps1, hits give low values 0.982 | S. cerevisiae deletion strains, locus YKR026C, strain gcn3, hits give low values 1.02 | S. cerevisiae deletion strains, locus YKR091W, strain srl3, hits give low values 1.01 | S. cerevisiae deletion strains, locus YLL001W, strain dnm1, hits give low values 0.998 | S. cerevisiae deletion strains, locus YLL026W, hits give low values 1.02 | S. cerevisiae deletion strains, locus YLL041C, strain sdh2, hits give low values 1.01 | S. cerevisiae deletion strains, locus YLR027C, strain aat2, hits give low values 1.01 | S. cerevisiae deletion strains, locus YLR039C, strain RIC1, hits give low values 0.742 | S. cerevisiae deletion strains, locus YLR058C, strain SHM2, hits give low values 0.984 | S. cerevisiae deletion strains, locus YLR102C, strain apc9, hits give low values 0.986 | S. cerevisiae deletion strains, locus YLR113W, strain HOG1, hits give low values 0.974 | S. cerevisiae deletion strains, locus YLR221C, strain rsa3, hits give low values 0.989 | S. cerevisiae deletion strains, locus YLR258W, strain gsy2, hits give low values 1.02 | S. cerevisiae deletion strains, locus YLR262C, strain YPT6 (second series), hits give low values 1.04 | S. cerevisiae deletion strains, locus YLR262C, strain YPT6, hits give low values 0.772 | S. cerevisiae deletion strains, locus YLR268W, strain sec22, hits give low values 0.978 | S. cerevisiae deletion strains, locus YLR320W, strain mms22, hits give low values 1.01 | S. cerevisiae deletion strains, locus YLR330W, strain CHS5, hits give low values 0.986 | S. cerevisiae deletion strains, locus YLR342W, strain FKS1 (second series), hits give low values 1.05 | S. cerevisiae deletion strains, locus YLR342W, strain FKS1, hits give low values 1.03 | S. cerevisiae deletion strains, locus YLR357W, strain rsc2, hits give low values 1.02 | S. cerevisiae deletion strains, locus YLR370C, strain arc18, hits give low values 1.01 | S. cerevisiae deletion strains, locus YLR371W, strain rom2, hits give low values 0.999 | S. cerevisiae deletion strains, locus YLR384C, strain iki3, hits give low values 1.01 | S. cerevisiae deletion strains, locus YLR418C, strain cdc73, hits give low values 1.08 | S. cerevisiae deletion strains, locus YML016C, strain PPZ1, hits give low values 0.975 | S. cerevisiae deletion strains, locus YML032C, strain rad52, hits give low values 0.971 | S. cerevisiae deletion strains, locus YML120C, strain ndi1, hits give low values 1.02 | S. cerevisiae deletion strains, locus YML124C, strain tub3, hits give low values 0.972 | S. cerevisiae deletion strains, locus YMR058W, strain fet3, hits give low values 1.03 | S. cerevisiae deletion strains, locus YMR078C, strain ctf18, hits give low values 0.986 | S. cerevisiae deletion strains, locus YMR125W, strain sto1, hits give low values 1.01 | S. cerevisiae deletion strains, locus YMR129W, hits give low values 1.01 | S. cerevisiae deletion strains, locus YMR205C, strain PFK2, hits give low values 1.02 | S. cerevisiae deletion strains, locus YMR223W, strain ubp8, hits give low values 0.98 | S. cerevisiae deletion strains, locus YMR231W, strain pep5, hits give low values 1.03 | S. cerevisiae deletion strains, locus YMR307W, strain GAS1, hits give low values 0.876 | S. cerevisiae deletion strains, locus YNL067W, strain RPL9B, hits give low values 1.04 | S. cerevisiae deletion strains, locus YNL071W, strain lat1, hits give low values 1.02 | S. cerevisiae deletion strains, locus YNL153C, strain GIM3, hits give low values 0.998 | S. cerevisiae deletion strains, locus YNL183C, strain NPR1, hits give low values 0.955 | S. cerevisiae deletion strains, locus YNL209W, strain ssb2, hits give low values 1.02 | S. cerevisiae deletion strains, locus YNL233W, strain BNI4, hits give low values 1.03 | S. cerevisiae deletion strains, locus YNL248C, strain rpa49, hits give low values 0.998 | S. cerevisiae deletion strains, locus YNL250W, strain rad50, hits give low values 0.937 | S. cerevisiae deletion strains, locus YNL271C, strain bni1, hits give low values 0.936 | S. cerevisiae deletion strains, locus YNL307C, strain MCK1, hits give low values 1.01 | S. cerevisiae deletion strains, locus YNL322C, strain KRE1 (second series), hits give low values 1.02 | S. cerevisiae deletion strains, locus YNR049C, strain mso1, hits give low values 1.03 | S. cerevisiae deletion strains, locus YNR052C, strain pop2, hits give low values 0.974 | S. cerevisiae deletion strains, locus YOL006C, strain TOP1, hits give low values 1.14 | S. cerevisiae deletion strains, locus YOL012C, strain htz1 0.778 | S. cerevisiae deletion strains, locus YOL147C, strain pex11, hits give low values 0.98 | S. cerevisiae deletion strains, locus YOR001W, strain rrp6, hits give low values 1.01 | S. cerevisiae deletion strains, locus YOR061W, strain CKA2, hits give low values 0.972 | S. cerevisiae deletion strains, locus YOR069W, strain VPS5, hits give low values 0.984 | S. cerevisiae deletion strains, locus YOR070C, strain gyp1, hits give low values 1.01 | S. cerevisiae deletion strains, locus YOR080W, strain dia2, hits give low values 1.03 | S. cerevisiae deletion strains, locus YOR083W, strain WHI5, hits give low values 0.988 | S. cerevisiae deletion strains, locus YOR106W, strain vam3, hits give low values 1.01 | S. cerevisiae deletion strains, locus YOR136W, strain idh2, hits give low values 1.01 | S. cerevisiae deletion strains, locus YOR144C, strain elg1, hits give low values 0.968 | S. cerevisiae deletion strains, locus YOR184W, strain ser1, hits give low values 0.998 | S. cerevisiae deletion strains, locus YOR231W, strain MKK1, hits give low values 0.997 | S. cerevisiae deletion strains, locus YOR265W, strain rbl2, hits give low values 1.02 | S. cerevisiae deletion strains, locus YOR270C, strain vph1, hits give low values 1.02 | S. cerevisiae deletion strains, locus YOR290C, strain snf2, hits give low values 1 | S. cerevisiae deletion strains, locus YOR316C, strain cot1, hits give low values 0.982 | S. cerevisiae deletion strains, locus YPL051W, strain arl3, hits give low values 1.01 | S. cerevisiae deletion strains, locus YPL055C, strain LGE1, hits give low values 1 | S. cerevisiae deletion strains, locus YPL078C, strain atp4, hits give low values 1.01 | S. cerevisiae deletion strains, locus YPL106C, strain sse1, hits give low values 1.02 | S. cerevisiae deletion strains, locus YPL240C, strain hsp82, hits give low values 1.02 | S. cerevisiae deletion strains, locus YPL241C, strain CIN2, hits give low values 0.981 | S. cerevisiae deletion strains, locus YPL256C, strain CLN2, hits give low values 0.982 | S. cerevisiae deletion strains, locus YPR119W, strain clb2, hits give low values 0.973 | S. cerevisiae deletion strains, locus YPR163C, strain tif3, hits give low values 0.992 | S. cerevisiae deletion strains, locus YPR167C, strain met16, hits give low values 0.972 | S. cerevisiae deletion strains, strain wtn01, hits give low values 0.967 | S. cerevisiae strains, strain wild type, hits give low values 0.953
